Measurements published in PubChem BioAssay AID686971 (National Center for Advancing Translational Sciences (NCATS), 2013).
The campaign covered roughly 360,000 compounds. About 7,500 (2.1%) were called active. Roughly 8% stayed inconclusive and do not appear here. The entries come from a sample that favours actives as a whole. A number with no mark means an inactive call. Calls come from the whole dose curve; as a rule, active = well fitted cell-killing curve with a large enough effect; inconclusive = small, poorly fitted or top-dose-only effect, or effect the other way, or another doubt; inactive = no such curve, though single readings can be large or run the other way.

experiment: qHTS for induction of synthetic lethality in tumor cells producing 2HG: qHTS for the HT-1080-IDH1KD cell line; settings: HT-1080 IDH1 knockdown viability, ATP luminescence, 48 h; series mostly up to 46.1 µM; activity, negative = toxicity: at the top concentration;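 for activity, negative = toxicity: 0% = DMSO wells and -100% = cell-free medium wells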
How it was run: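 Viability of IDH1-knockdown HT-1080 fibrosarcoma cells was assessed by CellTiter-Glo after 48 h at 37 °C with titrated compound; concentration-effect curves were classified by fit quality and response size.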
Potency is the fitted concentration of half-maximal effect.

Row | Compound | activity, negative = toxicity [%] | Potency
1 | COc1ccc(-c2ccc(CN3C(C(C)C)C(=O)N(Cc4cn(CC5CCCCC5)nn4)CCS3(=O)=O)cc2)cn1 (centres undefined) | -3.81 | 
2 | O=C(Nc1ccccc1Cl)/C(Cl)=C(\Cl)S(=O)c1ccccc1 (centres undefined) |  | 6.51 µM (active)
3 | O=C1OCCOC2CCCc3oc(-c4ccccc4)c1c32 (centres undefined) | 6.75 | 
4 | O=C(C[C@H]1CC[C@H]2[C@@H](COC[C@H](O)CN2C(=O)c2ccccn2)O1)N1CCN(c2ccccc2)CC1 | 11.2 | 
5 | CCOc1ccc(NC(=O)CSc2nnc3c(n2)[nH]c2ccc(S(=O)(=O)N4CCOCC4)cc23)cc1 | 23.2 | 
6 | CN(c1ccccc1)S(=O)(=O)c1ccc(Cl)c(C(=O)NCCc2c[nH]c3ccccc23)c1 | -8.58 | 
7 | CS(=O)(=O)Nc1cccc(C2=NN(C(=O)c3cccc(F)c3)C(c3cccs3)C2)c1 (centres undefined) | -23.8 | 
8 | CC1CN(C(=O)c2ccc([N+](=O)[O-])s2)CC(C)O1 (centres undefined) | 2.25 | 
9 | Nc1cc(C(=O)N2CCN(c3ccccc3Cl)CC2)ccc1N1CC2CC(C1)c1cccc(=O)n1C2 (centres undefined) | 0.978 | 
10 | C=C1C=C(C)n2ncc(C(=O)Nc3ccccc3O)c2N1 | -3.89 | 
11 | CCOC(=O)c1c(NC(=S)SC)sc(C(=O)N2CCc3ccccc3C2)c1C | -7.65 | 
12 | CCOC(=O)C1=C(C)N=c2s/c(=C\C(=O)OC)c(=O)n2C1c1ccc(OC)cc1 (centres undefined) | 3.8 | 
13 | COc1ccc(-c2nnc(SC(C)C(=O)NC3CC3)o2)cc1 (centres undefined) | -2.36 | 
14 | O=C(CN1CCCCCC1)N1c2ccccc2Sc2ccc(C(F)(F)F)cc21 |  | 11.2 µM (active)
15 | Cc1cc(OCc2ccc(C(=O)Nc3ccc(C(=O)O)cc3)o2)ccc1Cl |  | 23.1 µM (active)
16 | COc1ccc(/C(N)=N/OC(=O)Cc2ccccc2)cc1 | 12.4 | 
17 | CC(C)c1ccc(NC(=S)NNc2ccc(Cl)c(C(=O)O)c2)cc1 | -3.36 | 
18 | COc1ccccc1-c1cc2nc(NCc3cccc(Cl)c3)ccn2n1 | -18.2 | 
19 | COc1cccc(CNC(=O)[C@@H]2CCCN2C(=O)[C@@H]2CCCN2C(=O)c2ccccc2)c1 | 9.12 | 
20 | Cc1cccc(-c2cnc(C(O)c3ccc4ccccc4c3)[nH]2)c1 (centres undefined) | -20.1 | 
21 | Nc1[nH]c(C(=O)c2ccccc2)c(-c2ccncc2)c1C(=O)NCc1cccc2ccccc12 | 4.84 | 
22 | CCOC(=O)c1cnc(-n2nc(C)cc2C)nc1NNc1cc(C)nc(-c2ccccc2)n1 | -24.4 | 

Row | Compound | activity, negative = toxicity [%] | Potency
23 | CN1OC[C@@H]2CN(S(=O)(=O)c3cccc4ccccc34)[C@H](c3ccc(N4CCCCC4)cc3)C[C@@H]21 | -11.5 | 
24 | Cc1nc2ccccc2nc1CC(O)(c1ccccc1)c1ccccc1 | 13.3 | 
25 | Cc1ccc(S(=O)(=O)N2CCC(C(=O)NCCC3=CCCCC3)CC2)cc1C | 1.26 | 
26 | COc1cc2c(=O)n(C)c3ccccc3c2cc1OC | 10.9 | 
27 | O=C(CNC(=O)N1CC(=O)Nc2ccccc21)Nc1ccc(Br)cc1F | 0.202 | 
28 | CCOC(=O)[C@]12CCC=C1N(Cc1ccccc1)C(=O)[C@H](CC(=O)N1CCCC1)C2 | 2.61 | 
29 | CCCc1c(C)nc2scc(-c3ccc(Cl)cc3)n2c1=O | 13.9 | 
30 | C[C@@H]1CN([C@H](C)CO)C(=O)CCCn2nncc2CO[C@@H]1CN(C)S(=O)(=O)c1cccc(C#N)c1 | -7.06 | 
31 | Cn1c(=O)c2cc(NC(=O)NCCc3cccs3)ccc2n1Cc1cccc(C(F)(F)F)c1 | -29 | 
32 | Cc1nc(N2CCN(c3ccccn3)CC2)c2c(C)c(C(=O)Nc3ccc(F)c(Cl)c3)sc2n1 | 14.8 | 
33 | COc1cc(OC)c(C(=O)NCc2ccc3c(c2)OCO3)cc1OC | -0.101 | 
34 | N#CC1(Nc2ccc3c4c(cccc24)CC3)CCCCC1 | -19.4 | 
35 | CC1(C)NC(=O)N(CC(=O)Nc2ccc(-c3ccccc3)cc2)C1=O | 3.48 | 
36 | Cc1ccc(C(=O)NC(C)C(c2cccs2)N2CCOCC2)cc1C (centres undefined) |  | inactive
37 | CCCOC(=O)c1[nH]c2c(c1C)C(=O)CC(c1cccs1)C2 (centres undefined) |  | 0.651 µM (active)
38 | C[C@H]1CN([C@@H](C)CO)C(=O)CCCn2cc(nn2)CO[C@@H]1CN(C)C(=O)Nc1ccccc1 | 1 | 
39 | COc1ccc(Nc2cc(=O)oc3ccccc23)cc1 |  | 5.8 µM (active)
40 | O=C(CCl)Nc1cccc(CP(=O)(c2ccccc2)c2ccccc2)c1 |  | 5.17 µM (active)
41 | COc1cccc(C(O)c2ncc(-c3ccc4ccccc4c3)[nH]2)c1 (centres undefined) | 0.29 | 
42 | CCOC(=O)/C(=C\c1ccc([N+](=O)[O-])cc1)C(=O)c1cc(C(C)=O)c(Nc2ccccc2)s1 | 17.6 | 
43 | O=C(NCc1nnnn1-c1ccc(Cl)cc1)c1ccc2c(c1)OCO2 | -0.275 | 
44 | CCC(=C/c1sc2ccc3ccccc3c2[n+]1C)/C=C1\Sc2ccc3ccccc3c2N1C |  | 5.17 µM (active)

Row | Compound | activity, negative = toxicity [%] | Potency
45 | CC1=C/C(=N\OS(=O)(=O)c2ccccc2)C=CC1=O |  | 20 µM (active)
46 | Cc1ccc(C(=O)Nc2c(-c3ccccc3)[nH][nH]c2=O)cc1 | 3.08 | 
47 | Cc1onc(NC(=O)c2ccc([N+](=O)[O-])o2)c1Br | -35.8 | 
48 | O=C(/C=C/NNC(=O)c1cccc(Br)c1)c1ccccc1 | -10.2 | 
49 | CN1CCN(c2ccncc2S(=O)(=O)N2CCCC2)CC1 | 4.49 | 
50 | Cc1cc(C(C)(C)C)cc(C)c1N | 13.7 | 
51 | Cc1cccc(C(=O)OCC(=O)Nc2sccc2C(N)=O)c1C | 8.43 | 
52 | CC(Sc1ccc(S(=O)(=O)N2CCN(C)CC2)cn1)C(=O)NC1CCCC(C)C1C (centres undefined) | -7.37 | 
53 | Oc1c(Br)cccc1/C=N/Nc1c(F)c(F)c(F)c(F)c1F | -0.347 | 
54 | c1ccc2c(NC3C4CC5CC(C4)CC3C5)nc(N3CCOCC3)nc2c1 (centres undefined) |  | 18.4 µM (active)
55 | CCc1nc2ccc(C(=O)NC3CCN(Cc4ccccc4)CC3)cn2c1N(C)CCN1CCOCC1 | -19.7 | 
56 | Brc1ccc2ncnc(NCc3cccnc3)c2c1 | -15.5 | 
57 | Cc1cc(Br)cn2c(Cc3ccccc3C(F)(F)F)c(C3CCCCC3)nc12 | -2.39 | 
58 | CC(=O)Nc1ccc(SCC(=O)NC(=O)c2ccc(Cl)cc2)cc1 | -1.03 | 
59 | COc1ccc(-c2cc(NC=O)c3ncc(-c4ccccc4)n3c2)cc1OC |  | 16.4 µM (active)
60 | CCc1nc2c(=O)[nH]cnc2o1 | 6.79 | 
61 | O=c1ccc2c(-c3ccccc3S(=O)(=O)O)c3ccc(O)c(O)c3oc-2c1O |  | 14.6 µM (active)
62 | CCC(=O)N1CCCC1(C)C(=O)Nc1ccc2c(c1)CCN2C(C)=O (centres undefined) | 18 | 
63 | COc1cc2nc(N3CCCN(C)CC3)nc(NC(C)C)c2cc1OC | -17.8 | 
64 | CCc1nc2c(OCCOc3ccc(F)cc3)cccn2c1N(C)C(=O)c1ccccc1F | -5.69 | 
65 | CCNC(=O)C1(C)CCCN(Cc2noc(-c3ccccc3OC)n2)C1 (centres undefined) | 29.5 | 
66 | O=Nc1c(O)cc(O)c2ccccc12 | 4.65 | 

Row | Compound | activity, negative = toxicity [%] | Potency
67 | CCN1CCC(O)(/C=C/c2ccc(C)cc2)C(C(=O)/C=C/c2ccc(C)cc2)C1 (centres undefined) |  | 11.6 µM (active)
68 | Cc1ccc(SCC(=O)N2CCN(c3ccc(F)cc3)CC2)cc1 | 17.4 | 
69 | CC1(Cc2ccccc2C#N)C(=O)Nc2ccc(-c3ccc4[nH]ccc4c3)cc21 (centres undefined) |  | 1.64 µM (active)
70 | CCOc1ccc(C(CC(=O)O)NC(=O)Cc2ccccc2)cc1OC (centres undefined) | 1.52 | 
71 | CC(C)C[C@@H]1Cc2[nH][nH]c(=O)c2[C@H](CCc2ccccc2)O1 | -20 | 
72 | Clc1ccc(-c2cc(-c3ccccn3)on2)c(Cl)c1 | -24.4 | 
73 | O=C(N/N=C\c1cccnc1)c1cc(-c2ccccc2)nc2c(Cl)cccc12 |  | 9.2 µM (active)
74 | O=C(NCc1ccc(F)cc1F)[C@@H]1CCCN1C(=O)[C@@H]1CCCN1C(=O)c1cccc(Cl)c1 | 8.01 | 
75 | Cc1[nH]c2ccccc2c1C(=O)CSCC(=O)O | 2.2 | 
76 | CN(C)CCCn1c(=O)n(Cc2ccccc2)c(=O)c2c3c(sc21)CCCCC3 |  | 25.9 µM (active)
77 | CC(CN1CCOCC1)OC(=O)c1ccc(Cl)cc1Cl (centres undefined) | 1.51 | 
78 | O=C(Cc1ccccc1)NCc1ccc(F)cc1 | -2.39 | 
79 | COC(=O)[C@@]12C[C@@H](CC(=O)N3CCCCC3)C(=O)N(Cc3ccc4c(c3)OCO4)C1=CCC(C)(C)C2 | -23.6 | 
80 | CC1(C(=O)NS(=O)(=O)c2ccc(C#N)cc2)CCN1C(=O)c1ccc(C2CCCCC2)cc1 (centres undefined) | -17.3 | 
81 | CC1(C)N=C(N)NC(Nc2ccc(Cl)cc2)=N1 | 1.16 | 
82 | COc1ccc(NC(=O)C[C@H]2C(=O)N(CCc3ccccc3)C[C@@H]2C)cc1 | 3.77 | 
83 | COc1ccc(OC)c(Cc2nnc(CCC(=O)NC3CCCC3)o2)c1 | 11.3 | 
84 | Cc1ccc(S(=O)(=O)N2C[C@@H](C)[C@]3(C2)[C@H](O)[C@H](OC(=O)NCc2ccccc2)C[C@H]2C(=O)N(c4ccccc4)C(=O)[C@H]23)cc1 | -0.522 | 
85 | NCCCCC(C(=O)O)N(C(=O)OCc1ccccc1)C(=O)OCc1ccccc1 (centres undefined) | 27.1 | 
86 | C=CCSc1nsc(NC(=O)Nc2cccc(C(C)=O)c2)n1 |  | 16.4 µM (active)
87 | C/C(=N\NC(=S)NC(C)C)c1ccc(C(C)(C)C)cc1 |  | 16.4 µM (active)
88 | CCc1nc(C)cn1S(=O)(=O)c1cc(OC)c(C)cc1C | -17.7 | 

Row | Compound | activity, negative = toxicity [%] | Potency
89 | C[C@@H]1CN([C@@H](C)CO)C(=O)CCCn2nncc2CO[C@@H]1CN(C)S(=O)(=O)c1ccc(-c2ccccc2)cc1 | -1.95 | 
90 | CCCC(=O)N1CCC1(C)C(=O)NCc1ccc(C(C)C)cc1 (centres undefined) | 19.5 | 
91 | COc1cccc(-c2nc3nc(C)cc(C)n3c2NC2CCCCC2)c1 | 7.4 | 
92 | Oc1ccc(Br)cc1/C=N/Nc1ccccn1 |  | 6.51 µM (active)
93 | CCCC(=O)N1CCC1(C)C(=O)NS(=O)(=O)c1ccc(Cl)cc1 (centres undefined) | 0.37 | 
94 | O=C(CSc1ncn[nH]1)Nc1ccc(Br)cc1Br | -18 | 
95 | COc1ccc(NC(=O)c2cc(=O)[nH]c3ccccc23)cc1S(=O)(=O)N1CCOCC1 | 4.67 | 
96 | CCOC(=O)C1(C)CCCN(C(=O)c2cccc(Cl)c2)C1 (centres undefined) | 4.06 | 
97 | CCCc1ccc(C(O)c2ncc(-c3cccc(OC)c3)[nH]2)cc1 (centres undefined) | -10.3 | 
98 | CC(C)CCOc1ccc(C(=O)Nc2cc(S(=O)(=O)N3CCOCC3)ccc2N2CCOCC2)cc1 | -1.56 | 
99 | CN(c1ccccc1)S(=O)(=O)c1ccc(Cl)c(C(=O)OCC(=O)NCc2ccco2)c1 | 2.81 | 
100 | CCC(C)CN1C(=O)CSCC1(C)C(=O)NCc1ccccc1 (centres undefined) | 24.8 | 
101 | Cc1ccccc1OCCOc1ccc([N+](=O)[O-])cc1/C=N/n1cnnc1 |  | 4.61 µM (active)
102 | Cc1ccn(CC(=O)NC2CCCN(Cc3ccccc3F)C2)n1 (centres undefined) | 2.55 | 
103 | CCOC(=O)N1CCN(C(=O)C2CCN(S(=O)(=O)c3cc(Cl)ccc3OCC)CC2)CC1 | 1.79 | 
104 | COc1cc2nnn(-c3ccncc3)c2cc1OC | 9.52 | 
105 | CCN1CCC2(CC1)N=C(c1ccc(F)cc1)C(=S)N2C(=O)c1ccc(C)cc1 |  | 23.1 µM (active)
106 | COc1ccc(-c2nc(N)ncc2-c2ccc(Cl)cc2)c(O)c1 | -6.82 | 
107 | CCCOc1cccc(C(=O)NCCCNC(=O)c2cccnc2)c1 | 0.556 | 
108 | COc1cccc(-c2nnc(NC(=O)c3ccc(S(=O)(=O)N(CC(C)C)CC(C)C)cc3)o2)c1 |  | 2.59 µM (active)
109 | O=C(NCc1ccccc1)C1c2ccccc2OCC(=O)N1C1CC1 (centres undefined) | 6.38 | 
